PAFAH2 FP inh – PAFAH2 enzyme inhibitors, primary screen, biochemical, fluorescence polarization, human. inhibition, % at 3.39 µM. AID 492956, 2010. 340,000 tested, 0.99% active. recombinant PAFAH2, FP-rhodamine activity probe;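 active = inhibition above the mean over all tested compounds plus 3 SD, cut at about 30% in these data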;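 note: inhibitors block probe labeling of enzyme so polarization drops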
ATG4B inhibitor – ATG4B protease inhibitors, primary screen, biochemical, fluorescence, uHTS; ATG4B cleavage of LC3-PLA2, NBD-HPC fluorescence, 1 h; inhibition, % at 8.33 µM; 340,000 tested, 0.51% active; AID 504462, 2011; in the data active = inhibition above about 40%
Target sequence (Q9Y4P1 whole entry, looked up): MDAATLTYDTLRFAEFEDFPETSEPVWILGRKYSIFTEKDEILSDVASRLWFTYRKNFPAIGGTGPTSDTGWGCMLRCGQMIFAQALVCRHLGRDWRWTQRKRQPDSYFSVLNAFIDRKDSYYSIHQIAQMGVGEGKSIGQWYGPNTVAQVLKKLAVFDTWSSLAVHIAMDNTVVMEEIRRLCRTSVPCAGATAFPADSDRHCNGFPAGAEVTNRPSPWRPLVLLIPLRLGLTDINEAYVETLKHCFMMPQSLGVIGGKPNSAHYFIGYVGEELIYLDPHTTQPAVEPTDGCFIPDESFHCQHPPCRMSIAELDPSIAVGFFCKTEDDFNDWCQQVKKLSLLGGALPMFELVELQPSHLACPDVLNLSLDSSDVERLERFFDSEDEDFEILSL
pPAFAH FP inh – pPAFAH enzyme inhibitors, primary screen, biochemical, fluorescence polarization, human | Platelet-activating factor acetylhydrolase (Homo sapiens), Q13093 | recombinant pPAFAH, FP-rhodamine probe fluorescence polarization | inhibition, % at 3.39 µM | 330,000 tested, 1.5% active | AID 463082, 2010;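 active = inhibition above the mean inhibition across the screen plus 3 SD, cut at about 25% in these data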;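 note: inhibitors block binding of the rhodamine activity-based probe so polarization drops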
PAFAH1B2 inh – PAFAH1B2 enzyme inhibitors, primary screen, biochemical, fluorescence polarization, human; inhibition, % at 3.39 µM; recombinant PAFAH1B2, FP-rhodamine activity probe; 340,000 tested, 1.2% active; Platelet-activating factor acetylhydrolase IB subunit alpha2 (Homo sapiens), P68402;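 active = inhibition above the mean of all tested compounds plus 3 SD, cut at about 24% in these data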
Target sequence (P68402 whole entry, looked up): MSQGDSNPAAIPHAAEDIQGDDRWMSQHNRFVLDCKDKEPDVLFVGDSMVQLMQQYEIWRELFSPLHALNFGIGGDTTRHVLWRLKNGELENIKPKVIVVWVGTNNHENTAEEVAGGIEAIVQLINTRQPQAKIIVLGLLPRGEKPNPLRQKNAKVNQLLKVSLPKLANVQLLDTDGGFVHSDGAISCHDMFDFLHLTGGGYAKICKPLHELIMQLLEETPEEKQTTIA
PAFAH1B3 inh – PAFAH1B3 enzyme inhibitors, primary screen, biochemical, fluorescence polarization, human | recombinant PAFAH1B3, FP-rhodamine probe | inhibition, % at 3.39 µM | AID 492972, 2010 | 340,000 tested, 0.28% active;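 active = inhibition above the screen-wide average of all tested compounds plus 3 SD, cut at about 25% in these data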
DAGLB inh – DAGLB lipase inhibitors, primary screen, biochemical, fluorescence, HTS. Diacylglycerol lipase-beta (Homo sapiens), Q8NCG7. HEK293T DAGLB membrane lysate, EnzChek fluorogenic substrate. inhibition, % at 5.17 µM. 340,000 tested, 0.059% active. AID 504411, 2011; in the data active = inhibition above about 34%
PAFAH2 FP conf – PAFAH2 enzyme inhibitors, confirmation, biochemical, fluorescence polarization, human | AID 493030, 2011 | recombinant PAFAH2, FP-rhodamine activity probe | 2,300 tested, 65% active | inhibition, % at 3.39 µM | shares compounds with PAFAH2 FP inh;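 active = mean inhibition over three repeats above a set limit taken from the earlier primary screen, cut at about 30% in these data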;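 note: inhibitor blocks binding of rhodamine activity probe so polarization falls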
Each line names hits and unclear results; the compound was inactive in the other large screens (follow-up assays come after a bar, where shown). This is a sample that favours compounds with a hit; in the whole collection about 3% have one here.

Cn1ncc([N+](=O)[O-])c1C(=O)Nc1ccc(C2CCCCC2)cc1	none
CC1OC2(C)OC(=N)C1(C#N)C(C#N)(C#N)C2c1ccccc1 (stereo not drawn)	none
CC1CCN(C(=O)COC(=O)c2cccs2)CC1	PAFAH2 FP inh 35.3 | PAFAH2 FP conf inactive
COc1ccc(C(=O)OCC(=O)NCC2CCCCC2)cc1F	PAFAH2 FP inh 85 (no result: pPAFAH FP inh) | PAFAH2 FP conf 72
O=C(O)/C=C/C(=O)Nc1ccc2nccnc2c1	none
CCN(CC)c1ccc(S(=O)(=O)N2CCOCC2)cc1NC(=O)COC(=O)c1ccco1	none
Nc1ccc(C(=O)OCc2nc3c(ccc4ccccc43)[nH]2)cc1	PAFAH2 FP inh 80 | PAFAH2 FP conf 82
CCOc1ccc(N(CC(=O)NCc2ccc(OC)cc2)S(=O)(=O)c2c(C)[nH]c(=O)[nH]c2=O)cc1	none
COc1ccc(S(=O)(=O)N2CCC(C(=O)NCc3cccs3)CC2)cc1	none
COc1cccc(C(=O)COC(=O)c2ccc(NC(C)=O)cc2)c1	PAFAH2 FP inh 37.2 | PAFAH2 FP conf 32.1
C[C@H](CO)N1C[C@H](C)[C@H](CN(C)C(=O)Nc2ccc3c(c2)OCCO3)OCc2cnnn2CCCC1=O	none (no result: PAFAH2 FP inh, ATG4B inhibitor, pPAFAH FP inh, PAFAH1B2 inh, PAFAH1B3 inh)
Cc1cc(C(=O)OCC(=O)Nc2ccccc2F)c(C)o1	PAFAH2 FP inh 39.3 | PAFAH2 FP conf 31.6
COc1ccc(CNC(=O)COC(=O)c2ccc(S(=O)(=O)N3CCOCC3)cc2)cc1	none
COc1cc(C(=O)OCc2cccc(S(=O)(=O)N3CCOCC3)c2)ccc1OCC(C)C	none
COc1ccc(C(=O)OCC(=O)NCC2CCCCC2)c(OC)c1	PAFAH2 FP inh 66 (no result: pPAFAH FP inh) | PAFAH2 FP conf 57
O=C1CCCN1C(=O)CSc1nnnn1-c1ccccc1	PAFAH2 FP inh 37 | PAFAH2 FP conf 31
CCN(CC)c1ccc(S(=O)(=O)N2CCOCC2)cc1NC(=O)COC(=O)/C=C/c1ccccc1	PAFAH2 FP inh 57.3 (no result: pPAFAH FP inh) | PAFAH2 FP conf 42.3
CC(=O)Nc1ccc(C(=O)OCC(=O)Nc2ccccc2F)cc1	PAFAH2 FP inh 69.0 | PAFAH2 FP conf 70.0
O=C(C[n+]1ccccc1)N/N=C/c1cc(Br)ccc1O	none
Cc1cc(C(=O)OCC(=O)Nc2ccccc2C#N)c(C)o1	PAFAH2 FP inh 43.2 (no result: pPAFAH FP inh) | PAFAH2 FP conf 32.1
O=C(O)CCc1[nH]c2ccccc2c1Sc1ccccc1	PAFAH2 FP inh 31.1 | PAFAH2 FP conf inactive
COc1ccc(C2C(C(=O)c3ccccc3)N3c4ccccc4C=CC3C2[N+](=O)[O-])cc1 (stereo not drawn)	none (no result: pPAFAH FP inh)
O=C(OCCC12CC3CC(CC(C3)C1)C2)c1ccc(NCc2cc(O)ccc2O)cc1	PAFAH2 FP inh 75.3 (no result: pPAFAH FP inh) | PAFAH2 FP conf 66.2
CCOC(=O)c1sc(=S)n(-c2ccccc2)c1N(C(C)=O)C(C)=O	PAFAH2 FP inh 35 | PAFAH2 FP conf inactive
CC(C)OCCCNc1nc(-c2ccccc2)nc2ccccc12	none
CCCCCCOC(=O)c1ccc(N)cc1	PAFAH2 FP inh 67.6 | PAFAH2 FP conf 61.1
O=C(CCN1C(=O)C2C3CC(C(Br)C3Br)C2C1=O)OCC(=O)c1ccccc1 (stereo not drawn)	none
CCCCn1c(N)c(N(CC(C)C)C(=O)c2ccc3c(c2)NC(=O)C(C)S3)c(=O)[nH]c1=O (stereo not drawn)	none
O=C(Cc1ccc(F)cc1)Nc1c(C(=O)N2CCN(c3ncccn3)CC2)oc2ccccc12	none
COCC1CCCC1OS(N)(=O)=O (stereo not drawn)	none
Cc1cc(NC(=O)COC(=O)CC2CCCC2)c([N+](=O)[O-])cc1C	PAFAH2 FP inh 55.6 | PAFAH2 FP conf inactive
COc1cc(C(=O)OCC(=O)Nc2cc(S(=O)(=O)N3CCOCC3)ccc2C)ccc1OCC(C)C	PAFAH2 FP inh 57.7 | PAFAH2 FP conf 49.2
O=C(COC(=O)c1ccco1)Nc1ccccc1[N+](=O)[O-]	PAFAH2 FP inh 40.6 | PAFAH2 FP conf inactive
CCc1ccc(-n2cc(-c3ccc([N+](=O)[O-])cc3)[nH]c2=S)cc1	none
CSc1nc2ccc3nc(NC(=O)C4COc5ccccc5O4)sc3c2s1 (stereo not drawn)	none
CC(C)n1nc(C(=O)Nc2nnc(SCc3c(Cl)cccc3Cl)s2)c2ccccc2c1=O	PAFAH2 FP inh 40 | PAFAH2 FP conf 66
COc1ccc(OC)c(NC(=O)C2C(C(=O)O)C3(Cl)C(Cl)=C(Cl)C2(Cl)C3(Cl)Cl)c1 (stereo not drawn)	PAFAH2 FP inh 50.5 | PAFAH2 FP conf 39.7
CCCCOc1ccc(C(=O)OCC(=O)Nc2cc(C)c(C)cc2[N+](=O)[O-])cc1	none
O=C(c1ccccc1)c1ccc(N2CCOCC2)cc1	none (no result: pPAFAH FP inh)
COc1ccc(CC(=O)OCC(=O)Nc2cc(S(=O)(=O)N3CCOCC3)ccc2N2CCCC2)cc1	none
Cc1c(Cl)cnc(NC(=O)COC(=O)/C=C/c2ccco2)c1Cl	PAFAH2 FP inh 34.0 (no result: pPAFAH FP inh) | PAFAH2 FP conf inactive
CCOC(=O)C1(Cc2cccc(Cl)c2)CCCN(C(=O)c2cccc(C)n2)C1 (stereo not drawn)	none
O=C(NCC1CCCO1)NC12CC3CC(CC(C3)C1)C2 (stereo not drawn)	PAFAH2 FP inh 33.5 | PAFAH2 FP conf inactive
Cc1cc(C)n(-c2ccc(C(=O)OCC(=O)Nc3cc(S(C)(=O)=O)ccc3Cl)cc2)n1	PAFAH2 FP inh 36 | PAFAH2 FP conf inactive
O=c1oc2ccccc2c(Nc2ccccc2O)c1[N+](=O)[O-]	none
O=C(COC(=O)c1ccco1)Nc1cc(S(=O)(=O)N2CCCCC2)ccc1Cl	PAFAH2 FP inh 54.8 | PAFAH2 FP conf 46.3
COc1ccc(C(=O)OCC(=O)NCCCc2ccccc2)cc1[N+](=O)[O-]	PAFAH2 FP inh 30.4 | PAFAH2 FP conf inactive
CCCC(C(=O)Nc1cc(S(=O)(=O)N2CCOCC2)ccc1OC)c1ccccc1 (stereo not drawn)	none
COc1cc(NC(=O)COC(=O)C=C(C)C)c(C)cc1[N+](=O)[O-]	PAFAH2 FP inh 61 | PAFAH2 FP conf inactive
COc1cc(/C=C2/SC(=S)N(Cc3ccccc3)C2=O)cc(Cl)c1O	none
CO/N=C(/CNC(=O)c1cccc(Cl)c1)c1ccc(Cl)cc1	none
COc1cccc(/C=C2/SC(=S)N(CC(=O)NNC(=O)c3ccccc3OC)C2=O)c1	none
O=C(COc1ccc(Cl)cc1)OCC(=O)N1CCCCCC1	none
Cc1ccccc1-c1cc(=O)c2c(O)cccc2o1	none
COc1ccc(NS(=O)(=O)c2cn(C)cn2)c(OC)c1	none
COc1ccc(C(=O)O/N=C2\CCS(=O)(=O)c3sccc32)cc1	PAFAH2 FP inh 89.1 | PAFAH2 FP conf 83.4
N/C(CS(=O)(=O)c1ccccc1)=N\OC(=O)c1ccc(F)cc1	PAFAH2 FP inh 51.5 | PAFAH2 FP conf 40.1

Bioassay records (PubChem)
